Results on five compounds are retold here after PubChem BioAssay.

The nature of assay [1]: small molecules captured by biotinylated probe aFSTL3 – biochemical, small-molecule microarray, fluorescence 635/667, stem cell growth factor project, primary screen (AID 1064).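 Also: measures binding of the biotinylated anti-FSTL3 antibody to printed compounds.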 As to conditions: higher = more signal.
Assay [2] is described as follows: binders from COS7 lysate, DM2A8 probe, primary screen, torsin A project, cell lysate, small-molecule microarray, fluorescence 635/667 (AID 1065). The settings on record: higher = more signal, COS7 lysate expressing mutant human TOR1A.
The nature of assay [3]: small molecules captured by biotinylated probe aFGF2 – biochemical, small-molecule microarray, fluorescence 635/667, stem cell growth factor project, primary screen (AID 1067).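 Also: measures binding of biotinylated aFGF2 protein to printed compounds on slides; z-score merges feature fluorescence and signal-to-noise across triplicate slides.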 The settings on record: higher = more signal.
The nature of assay [4]: small molecules captured by biotinylated probe aFGF10 – biochemical, small-molecule microarray, fluorescence 635/667, stem cell growth factor project, primary screen (AID 1071).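 Also: score merges 667 nm spot intensity and signal to noise from triplicate slides.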 The settings on record: higher = more signal.
Assay [5] deals with Neurogenic locus notch homolog protein 2 (Homo sapiens) (UniProt Q04721). Put plainly: small molecules binding Notch2 protein – biochemical, small-molecule microarray, 635 nm fluorescence, stem cell growth factors, primary screen (AID 1073). As to conditions: higher = more signal.
Assay [6] has as its target Pro-neuregulin-1, membrane-bound isoform (Homo sapiens) (UniProt Q02297). Put plainly: small molecules binding neuregulin-1 protein – biochemical, small-molecule microarray, fluorescence 635/667, psychiatric disease protein project, primary screen (AID 1075).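 Also: score combines 667 nm spot fluorescence with signal to noise.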 The settings on record: NRG1 binding, 635 nm fluorescence, higher = more signal.
In assay [7] the test system is Neuregulin-1 EGF-like domain. The assay is described as follows: small molecules binding NRG1 EGF domain – biochemical, small-molecule microarray, 635 nm fluorescence, primary screen (AID 1081).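 Also: binding of the protein to compounds printed on small-molecule microarray slides.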 As to conditions: higher = more signal.
A short description of assay [8]: FRG1 expression reporter modulators in myotubes – cell-based, C2C12 myotubes, firefly/Renilla luciferase, luminescence, FRG1 inhibition for FSHD, primary screen (AID 1084). As to conditions: FRG1 promoter luciferase, higher = more signal, called active from +8 up or from −8 down.
A short description of assay [9]: small molecules captured by biotinylated probe aFST – biochemical, small-molecule microarray, fluorescence 635/667, stem cell growth factor project, primary screen (AID 1086).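 Also: score merges 667 nm fluorescence with signal-to-noise of each printed compound spot.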 As to conditions: higher = more signal.
Assay [10] is described as follows: binders of probe aHhip on microarray, primary screen, stem cell growth factor project, biochemical, small-molecule microarray, fluorescence 635/667 (AID 1087).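 Also: score merges spot fluorescence at 667nm with spot signal to noise ratio.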 As to conditions: higher = more signal.
The test system of assay [11] is PRMT1 (protein arginine N-methyltransferase 1). The assay is described as follows: small molecules binding arginine methyltransferase PRMT1 – biochemical, small-molecule microarray, 635 nm fluorescence, primary screen (AID 1088).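 Also: binding of Prmt1 protein to compounds spotted on small-molecule microarray slides.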 The settings on record: higher = more signal.
A short description of assay [12]: growth effects on S. cerevisiae YJM789 – YJM789 clinical isolate, OD600, 24 h, basal, primary screen (AID 1089).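 Also: growth of clinical yeast isolate S. cerevisiae YJM 789 seeded 1000 cells per well; test concentration not given here.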 As to conditions: higher = more signal, called active from +8 up or from −8 down.
Assay [13] can be described thus: S. pombe growth modifiers, basal conditions – strain 972, OD600, 24 h, no modulator, primary screen (AID 1090).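 Also: basal condition with compound alone and no growth modifier present; test concentration not given here.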 The settings on record: S. pombe 972 growth, higher = more signal, called active from +8 up or from −8 down.
A short description of assay [14]: budding yeast growth modifiers under rapamycin – strain BY4716, OD600, 96 h, primary screen (AID 1091). Also: test concentration not given here. As to conditions: S. cerevisiae BY4716 + rapamycin, higher = more signal, called active from +8 up or from −8 down.
Assay [15] concerns the target Torsin-1A-interacting protein 2 (Homo sapiens) (UniProt Q8NFQ8). Put plainly: small molecules binding lysate-expressed LULL1 – cell lysate, human LULL1 lysate, 635/667 nm fluorescence, primary screen (AID 1092).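 Also: score merges per-feature 667 nm fluorescence with signal-to-noise.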 The settings on record: small-molecule microarray, hLULL1 lysate binding, 635 nm fluorescence; higher = more signal.
Assay [16] in a line: optical density change of DRC41 E. coli – strain DRC41, OD650, 24 h, E. coli filamentation project, primary screen (AID 1093).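 Also: MC1000 strain lacking acrAB efflux and sulA so SOS filamentation is blocked; test concentration not given here.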 As to conditions: E. coli DRC41 growth, higher = more signal, called active from +8 up or from −8 down.
Assay [17] can be described thus: probe aLefty2 binding to arrayed compounds – biochemical, biotinylated probe, 635/667 nm fluorescence, primary screen (AID 1094).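 Also: score merges spot fluorescence near 667 nm with spot signal-to-noise ratio.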 As to conditions: small-molecule microarray, higher = more signal.
Assay [18] relates to Noggin (protein binding on small-molecule microarray). The assay is described as follows: small molecules binding Noggin protein – biochemical, 635/667 nm fluorescence, primary screen (AID 1095).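 Also: score merges 667 nm feature fluorescence with signal to noise over triplicate slides.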 The settings on record: 635 nm fluorescence, higher = more signal.
The target in assay [19] is Neurogenic locus notch homolog protein 3 (Homo sapiens) (UniProt Q9UM47). The assay is described as follows: small molecules binding NOTCH3 protein – biochemical, 635/667 nm fluorescence, primary screen (AID 1096). The settings on record: small-molecule microarray, 635 nm fluorescence, higher = more signal.
Neurogenic locus notch homolog protein 3 (Homo sapiens), sequence (Q9UM47 whole entry, looked up): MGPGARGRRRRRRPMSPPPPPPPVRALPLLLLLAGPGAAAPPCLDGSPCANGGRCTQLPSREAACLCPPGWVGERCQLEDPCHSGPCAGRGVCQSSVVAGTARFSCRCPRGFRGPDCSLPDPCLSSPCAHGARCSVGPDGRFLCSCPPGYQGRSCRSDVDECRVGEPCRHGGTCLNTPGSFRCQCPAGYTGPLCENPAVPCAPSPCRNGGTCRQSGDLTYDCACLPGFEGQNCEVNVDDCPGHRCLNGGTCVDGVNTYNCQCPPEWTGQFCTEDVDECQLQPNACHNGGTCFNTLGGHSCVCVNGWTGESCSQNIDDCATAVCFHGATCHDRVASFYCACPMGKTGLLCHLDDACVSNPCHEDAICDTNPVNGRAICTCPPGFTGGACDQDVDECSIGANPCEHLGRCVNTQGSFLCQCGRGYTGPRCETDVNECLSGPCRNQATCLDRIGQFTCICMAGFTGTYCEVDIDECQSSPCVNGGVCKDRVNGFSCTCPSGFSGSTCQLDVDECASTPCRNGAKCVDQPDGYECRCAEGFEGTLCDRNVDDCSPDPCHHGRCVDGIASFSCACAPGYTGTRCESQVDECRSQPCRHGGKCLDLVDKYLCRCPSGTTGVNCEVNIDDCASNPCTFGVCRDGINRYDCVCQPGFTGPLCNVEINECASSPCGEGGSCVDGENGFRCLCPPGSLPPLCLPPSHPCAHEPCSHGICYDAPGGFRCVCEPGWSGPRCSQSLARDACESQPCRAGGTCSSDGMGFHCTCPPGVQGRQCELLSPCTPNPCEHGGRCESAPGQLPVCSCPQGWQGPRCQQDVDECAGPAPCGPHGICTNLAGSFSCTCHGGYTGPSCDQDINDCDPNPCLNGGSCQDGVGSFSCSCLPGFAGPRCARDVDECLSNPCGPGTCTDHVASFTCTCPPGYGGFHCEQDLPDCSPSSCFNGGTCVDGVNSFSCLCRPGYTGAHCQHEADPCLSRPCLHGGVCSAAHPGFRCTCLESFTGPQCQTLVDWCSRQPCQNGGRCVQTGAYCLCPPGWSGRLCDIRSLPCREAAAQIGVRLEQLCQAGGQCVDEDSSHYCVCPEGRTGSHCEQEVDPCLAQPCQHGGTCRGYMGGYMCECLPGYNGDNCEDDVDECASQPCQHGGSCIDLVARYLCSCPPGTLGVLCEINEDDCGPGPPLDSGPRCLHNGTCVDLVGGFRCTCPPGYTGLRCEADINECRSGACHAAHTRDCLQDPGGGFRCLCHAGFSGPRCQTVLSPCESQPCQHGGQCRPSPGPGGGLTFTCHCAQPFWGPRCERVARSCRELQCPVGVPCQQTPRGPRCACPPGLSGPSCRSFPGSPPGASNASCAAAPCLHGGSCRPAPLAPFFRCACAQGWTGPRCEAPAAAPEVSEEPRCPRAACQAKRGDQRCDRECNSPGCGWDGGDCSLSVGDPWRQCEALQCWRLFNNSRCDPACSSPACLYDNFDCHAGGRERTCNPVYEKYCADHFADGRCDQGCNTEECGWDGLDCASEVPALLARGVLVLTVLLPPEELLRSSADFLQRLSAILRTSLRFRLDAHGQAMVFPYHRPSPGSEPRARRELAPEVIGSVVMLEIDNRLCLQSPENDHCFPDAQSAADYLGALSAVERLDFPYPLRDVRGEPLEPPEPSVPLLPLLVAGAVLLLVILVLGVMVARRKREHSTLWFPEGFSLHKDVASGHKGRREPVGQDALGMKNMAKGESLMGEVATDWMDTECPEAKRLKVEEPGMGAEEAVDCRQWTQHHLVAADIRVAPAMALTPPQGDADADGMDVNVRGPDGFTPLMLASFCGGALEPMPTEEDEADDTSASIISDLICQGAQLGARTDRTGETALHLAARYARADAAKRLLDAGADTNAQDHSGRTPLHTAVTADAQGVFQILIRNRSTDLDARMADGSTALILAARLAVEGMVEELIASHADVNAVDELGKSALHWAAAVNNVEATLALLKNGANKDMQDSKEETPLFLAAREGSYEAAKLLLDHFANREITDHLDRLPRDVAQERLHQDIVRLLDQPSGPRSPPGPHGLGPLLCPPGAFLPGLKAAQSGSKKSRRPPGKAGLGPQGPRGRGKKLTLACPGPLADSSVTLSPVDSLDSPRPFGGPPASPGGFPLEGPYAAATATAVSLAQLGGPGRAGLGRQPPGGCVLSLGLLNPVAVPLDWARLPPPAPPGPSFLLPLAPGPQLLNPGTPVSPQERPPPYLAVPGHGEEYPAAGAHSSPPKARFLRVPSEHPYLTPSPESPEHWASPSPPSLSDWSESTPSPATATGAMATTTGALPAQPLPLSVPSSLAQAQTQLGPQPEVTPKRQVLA
Assay [20] is described as follows: probe aEGFR binding to arrayed compounds – biochemical, biotinylated probe, 635/667 nm fluorescence, primary screen (AID 1097).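 Also: probe is a biotinylated anti-EGFR antibody binding compounds printed on slides; score combines fluorescence near 667 nm and signal to noise of each spot.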 As to conditions: small-molecule microarray, higher = more signal.

Calls of active or inactive are those of the source.

Pro-neuregulin-1, membrane-bound isoform (Homo sapiens), sequence (Q02297 whole entry, looked up, the tested form may be a part, canonical isoform): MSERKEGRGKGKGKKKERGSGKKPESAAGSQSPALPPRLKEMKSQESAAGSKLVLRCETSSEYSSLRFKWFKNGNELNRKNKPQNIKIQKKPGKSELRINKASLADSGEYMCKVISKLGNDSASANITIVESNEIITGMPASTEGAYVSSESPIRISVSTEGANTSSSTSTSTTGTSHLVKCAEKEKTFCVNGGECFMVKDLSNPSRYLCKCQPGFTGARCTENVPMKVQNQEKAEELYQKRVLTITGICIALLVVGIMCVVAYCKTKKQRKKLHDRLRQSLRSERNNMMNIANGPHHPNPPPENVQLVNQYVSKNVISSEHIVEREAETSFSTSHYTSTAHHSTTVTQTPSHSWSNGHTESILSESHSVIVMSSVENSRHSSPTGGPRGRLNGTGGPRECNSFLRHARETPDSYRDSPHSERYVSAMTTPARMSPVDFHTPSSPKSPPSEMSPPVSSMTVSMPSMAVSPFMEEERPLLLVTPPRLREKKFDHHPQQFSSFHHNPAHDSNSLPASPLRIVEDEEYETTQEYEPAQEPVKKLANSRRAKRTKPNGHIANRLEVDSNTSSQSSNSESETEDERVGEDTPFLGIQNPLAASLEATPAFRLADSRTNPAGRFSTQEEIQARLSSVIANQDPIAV
Torsin-1A-interacting protein 2 (Homo sapiens), sequence (Q8NFQ8 whole entry, looked up): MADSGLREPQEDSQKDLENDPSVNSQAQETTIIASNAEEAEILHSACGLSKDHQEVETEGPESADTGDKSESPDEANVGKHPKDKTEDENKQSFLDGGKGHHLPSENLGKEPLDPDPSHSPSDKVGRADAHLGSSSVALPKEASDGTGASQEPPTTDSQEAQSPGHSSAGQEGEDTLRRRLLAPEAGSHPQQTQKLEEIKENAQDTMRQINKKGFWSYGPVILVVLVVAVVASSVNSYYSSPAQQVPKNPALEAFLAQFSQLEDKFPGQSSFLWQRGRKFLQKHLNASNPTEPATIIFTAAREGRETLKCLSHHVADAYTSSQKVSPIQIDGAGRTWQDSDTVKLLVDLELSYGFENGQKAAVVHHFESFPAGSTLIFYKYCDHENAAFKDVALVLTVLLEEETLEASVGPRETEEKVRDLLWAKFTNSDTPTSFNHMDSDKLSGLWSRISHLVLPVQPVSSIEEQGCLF

`CC(C)OC(=O)C=C1C[C@@H](c2ccc(C#N)cc2)O[C@@H](c2ccc(C#N)cc2)O1`: the composite z-score was -0.475 in assay [1]; 0.334 in assay [2]; 0.235 in assay [3]; 1.01 in assay [4]; 1.68 in assay [5]; 1.64 in assay [6]. The composite z-score amounted to 1.21 in assay [7]; 1.58 in assay [9]; 0.233 in [10]; 1.55 in [11]; 3.36 in [15]; 0.314 in assay [17]. Further, the composite z-score came out at 0.747 in [18], 1.06 in assay [19] and 0.11 in [20]. In addition, the z-score was 0.0509 (inactive) in assay [8]; 0.149 (inactive) in [12]; -2.93 (inactive) in assay [13]; 1.01 (inactive) in [14]; 0.554 (inactive) in assay [16].
On to `CO[C@H]([C@@H](C)[C@H](OC)c1ccccc1)[C@H](C)[C@@H](OC)[C@H](C)C(C)=O`, for which the composite z-score in assay [1] was -0.426; in [2] it was -0.292; in assay [3], -0.0785; in [4], -0.154; in [5] it was -0.448; in assay [6] it was -0.383. In addition, the composite z-score in [7] was -0.944; in assay [9] it was 0.0432; in [10] it was 2.49; in assay [11], -0.694; in assay [15], -0.391; in [17] it was -0.0159. Further, the composite z-score is -0.233 in assay [18], -0.177 in assay [19] and -0.0996 in [20]. Also, the z-score in assay [8] is 0.425 (inactive); in assay [12], 0.474 (inactive); in [13], -0.0357 (inactive); in assay [14] it was -0.175 (inactive); in [16], 0.243 (inactive).
Regarding `COC(=O)[C@H](C)NC(=O)[C@@H](C)CO`, the composite z-score in [1] was -0.329; in assay [2] it was 1.2; in [3], -0.116; in assay [4] it was 0.75; in assay [5] it was 0.591; in [6], 0.515. Moreover, the composite z-score in [7] is 1.04; in [9] it was 0.357; in assay [10] it was 0.316; in assay [11], 1.46; in [15] it was 1.68; in assay [17] it was -0.0607. Moreover, the composite z-score in assay [18] is 0.67; in assay [19] it was 1.07; in assay [20], -0.0578. The z-score in assay [8] is -0.256 (inactive); in assay [12], 0.0198 (inactive); in assay [13], -0.0164 (inactive); in assay [14], 0.669 (inactive); in [16], -0.8 (inactive).
In the case of `O=C(NN=C1C[C@@H](O)[C@@H](O)[C@@H]2[C@@H]3C(=O)N(c4cccc(Oc5ccccc5)c4)C(=O)[C@@H]3CC[C@@H]12)OCc1ccccc1`, the composite z-score in assay [1] was 0.103; in assay [2], -0.336; in [3], -0.0891; in [4], 0.0457; in assay [5], 0.222; in [6] it was 0.259. For the same compound, the composite z-score is -0.157 in [7]; 0.274 in assay [9]; 0.2 in [10]; 0.633 in assay [11]; 1.46 in assay [15]; -0.0345 in assay [17]. Moreover, the composite z-score is 0.635 in assay [18], 0.0096 in assay [19] and -0.124 in [20]. Moreover, the z-score in [8] is 0.31 (inactive); in [12] it was 0.909 (inactive); in assay [13], 0.588 (inactive); in assay [14] it was 0.281 (inactive); in [16] it was 0.108 (inactive).
For `CCCNC(=O)OC[C@H]1O[C@H](CCON=C[C@@H](OC)[C@H](C)C=CCC(=O)OC)C=C[C@@H]1Oc1ccc(OC)cc1`, the composite z-score in [1] is -0.479; in [2] it was 0.698; in [3] it was -0.136; in assay [4] it was -0.192; in assay [5], -0.0065; in assay [6], -0.23. In addition, the composite z-score in [7] was 0.614; in [9], -0.0617; in assay [10], -0.0672; in [11], 1.17; in assay [15], 0.524; in [17] it was -0.0519. Further, the composite z-score is 0.194 in assay [18], -0.31 in [19] and -0.136 in [20]. Besides, the z-score in assay [8] was 1.16 (inactive); in assay [12] it was -1.01 (inactive); in assay [13], 0.141 (inactive); in assay [14] it was -0.0988 (inactive); in assay [16], 0.294 (inactive).
